Measurements as given in the supplement of paper PMC6555819.

What was measured:
Test in all cases: PBM binding z-score (relative to random genomic background probes); higher = stronger binding; sequences stand for … in GC…GCGATTGACAGCGTAGAATGAAGG
[1] = test system: FXR:RXRa (NR concentration 270 nM, RXRa partner concentration 90 nM)
Procedure, shortened: (§1)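 For binding z-scores, the reference was random background probes on custom Agilent 4×180K protein-binding microarrays. These arrays were incubated 1 h with ligand-free nuclear receptor dimers in PBS pH 7.4, 2% milk, 0.02% Triton X-100, 1 mM DTT, 0.2 mg/mL BSA and 0.4 mg/ml salmon testes DNA. Fluorescence was scanned after antibody detection of each partner (one per run) and regression-normalized.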

[2] = test system: LXRa:RXRa (NR concentration 270 nM, RXRa partner concentration 90 nM)
Procedure, shortened: as §1

[3] = test system: LXRa homodimer (NR concentration 270 nM)
Procedure, shortened: as §1

[4] = test system: LXRb:RXRa (NR concentration 270 nM, RXRa partner concentration 90 nM)
Procedure, shortened: as §1

[5] = test system: LXRb homodimer (NR concentration 270 nM)
Procedure, shortened: as §1

[6] = test system: PPARa:RXRa (NR concentration 270 nM, RXRa partner concentration 90 nM)
Procedure, shortened: as §1

[7] = test system: PPARg:RXRa (NR concentration 180 nM, RXRa partner concentration 90 nM)
Procedure, shortened: as §1

[8] = test system: PPARg:RXRa 270nM:90nM, anti-RXR (NR concentration 270 nM, RXRa partner concentration 90 nM)
Procedure, shortened: as §1

[9] = test system: PPARg:RXRa 30nM:10nM, anti-RXR (NR concentration 30 nM, RXRa partner concentration 10 nM)
Procedure, shortened: as §1

[10] = test system: PPARg:RXRa 90nM:30nM, anti-RXR (NR concentration 90 nM, RXRa partner concentration 30 nM)
Procedure, shortened: as §1

[11] = test system: PPARg:RXRa DBDmut IVT, anti-RXR (DBD mutation: RXRa K156A/R161A, NR concentration 270 nM, RXRa partner concentration 90 nM)
Procedure, shortened: as §1

[12] = test system: PPARg:RXRa IVT, anti-PPARg (NR concentration 270 nM, RXRa partner concentration 90 nM)
Procedure, shortened: as §1

[13] = test system: PPARg DBDmut:RXRa IVT, anti-PPARg (DBD mutation: PPARg1 K132A/R137A, NR concentration 270 nM, RXRa partner concentration 90 nM)
Procedure, shortened: as §1

[14] = test system: PPARg DBDmut IVT, anti-PPARg (DBD mutation: PPARg1 K132A/R137A, NR concentration 270 nM)
Procedure, shortened: as §1

[15] = test system: PPARg homodimer (NR concentration 180 nM)
Procedure, shortened: as §1

[16] = test system: PXR:RXRa (NR concentration 270 nM, RXRa partner concentration 90 nM)
Procedure, shortened: as §1

[17] = test system: PXR homodimer (NR concentration 270 nM)
Procedure, shortened: as §1

[18] = test system: RARa:RXR (NR concentration 270 nM, RXRa partner concentration 90 nM)
Procedure, shortened: as §1

[19] = test system: RARa homodimer (NR concentration 270 nM)
Procedure, shortened: as §1

[20] = test system: RARb:RXRa (NR concentration 270 nM, RXRa partner concentration 90 nM)
Procedure, shortened: as §1

| Sequence | PBM binding z-score [1] | PBM binding z-score [2] | PBM binding z-score [3] | PBM binding z-score [4] | PBM binding z-score [5] | PBM binding z-score [6] | PBM binding z-score [7] | PBM binding z-score [8] | PBM binding z-score [9] | PBM binding z-score [10] | PBM binding z-score [11] | PBM binding z-score [12] | PBM binding z-score [13] | PBM binding z-score [14] | PBM binding z-score [15] | PBM binding z-score [16] | PBM binding z-score [17] | PBM binding z-score [18] | PBM binding z-score [19] | PBM binding z-score [20] |
| --- | --- | --- | --- | --- | --- | --- | --- | --- | --- | --- | --- | --- | --- | --- | --- | --- | --- | --- | --- | --- |
| TCGAGTAGGTTACCAATGGGGCATTTAGCTTTCT | 0.00953 | 1.35 | -0.662 | 1.09 | -0.721 | 1.22 | 0.144 | 1.33 | 1.33 | 1.2 | 3.03 | 2.59 | -0.535 | -0.583 | -0.292 | 0.195 | -0.763 | 0.343 | -1.23 | 0.686 |
| GTACCAAGGTGAATAGGTCGTCGATGAGTAGGCG | 0.785 | 0.833 | -0.158 | 0.527 | -0.663 | 2.45 | 1.5 | 1.81 | 0.196 | 1.18 | 1.91 | 2.77 | -0.404 | -0.279 | 0.976 | 0.807 | -0.119 | 1.9 | 0.0363 | 2.18 |
| TCGAGTAGGTTAGTGGGGGCATTCAGCCAACATA | 1.28 | 1.52 | 0.619 | 3.73 | 6.59 | 2.68 | 2.05 | 3.03 | 1.76 | 2.53 | 3.24 | 4.33 | 4.17 | 4.96 | 1.66 | 2.68 | 1.78 | 1.76 | 0.673 | 1.39 |
| ATACCAAGGTGATCGTGAGGTCGTTGGTACTAAC | 1.53 | 1.48 | 0.698 | 0.769 | 0.221 | 1.51 | 0.281 | 0.597 | -0.201 | 0.338 | 0.259 | 1.28 | -0.235 | -0.0791 | 0.658 | 2.89 | 0.856 | 2.43 | -0.116 | 1.43 |
| CCAGACAGGTGAAAGGTATCTCAGTCTGGTACGC | -0.129 | 0.0546 | -0.271 | 0.122 | -0.633 | 2.07 | 3.41 | 4.19 | 1.94 | 4.13 | 2.04 | 1.9 | 0.166 | -0.382 | 0.656 | 0.00827 | -0.341 | 0.664 | -0.422 | 0.68 |
| CATTACGGGTCACTCCAGGTTATAGCATCGGAGT | 5.62 | 7.54 | 4.42 | 5.55 | 1.54 | 4.96 | 4.53 | 4.77 | 1.56 | 3.53 | 3.99 | 4.96 | 1.72 | 1.65 | 2.09 | 5.11 | 0.705 | 3.78 | 0.9 | 3.97 |
| TCGAGTAGGTTAGTAGGGGCATTCAGCCAACATA | 0.292 | -0.0612 | -0.0759 | 0.774 | -0.216 | 1.29 | 1.01 | 1.82 | 0.971 | 1.35 | 2.98 | 3.4 | 0.408 | 0.00263 | 0.668 | 0.244 | 0.000181 | 0.287 | 0.25 | 0.637 |
| CAAACTAGGTCAAGGGTCAAAGTCGAGCCAACCA | 7.52 | 5.72 | 2.34 | 5.71 | 1.02 | 7.64 | 13.1 | 10.9 | 11.4 | 11.8 | 8.5 | 9.08 | 6.09 | 4.1 | 5.23 | 5.66 | 0.825 | 7.15 | 1.84 | 5.38 |
| GCCAGCAGGCCATTTGGGTCACTCAATGACGGGC | 0.0652 | -0.0507 | -0.664 | -0.289 | -1.29 | 1.02 | 0.451 | 0.16 | -0.483 | -0.357 | 0.295 | 1.48 | -0.593 | -1.66 | -0.218 | 0.499 | 0.123 | 0.783 | -1.21 | 1.49 |
| CTACCAAGGTGACCAAGGTCGTTGATTACTATTC | 0.954 | 0.863 | 0.0331 | 1.37 | -0.415 | 1.82 | 0.763 | 0.769 | -0.239 | 0.452 | 1.56 | 2.32 | -0.302 | -0.385 | 0.966 | 2.3 | 1.04 | 2.16 | -0.214 | 1.65 |
| CCAGATAGGTGAAAGGTAACTCAGTCTGGTACGC | 0.688 | 0.694 | 0.0245 | 1.14 | -0.143 | 4.2 | 7.95 | 7.54 | 7.57 | 7.93 | 5.2 | 4.32 | 0.289 | -0.0951 | 1.74 | 1.02 | 0.111 | 2.13 | 0.659 | 1.31 |
| CCTCGTAGGACAACAGGAGGTCAGAGCTGCCAGA | 0.951 | 2.16 | 1.91 | 1.57 | -0.267 | 1.99 | 0.534 | 0.644 | -0.534 | 0.258 | 0.397 | 0.633 | -0.938 | -1.38 | 1.75 | 2.08 | 0.26 | 2.37 | 0.699 | 2.56 |
| ATCGAAAGGTCGAGGTGAGGATAGAGAAAGGGAA | 4.33 | 3.16 | 0.082 | 2.64 | 0.457 | 4.44 | 3.06 | 3.83 | 1.33 | 2.81 | 0.551 | 2.41 | 1.29 | 0.836 | 1.63 | 2.46 | 0.644 | 3.16 | 0.718 | 4.06 |
| CGTCCAAAGTCAAGGTCAGTGAAAGAGACTCGAA | 2.34 | 2.12 | 0.643 | 1.74 | 0.209 | 2.8 | 0.614 | 1.04 | 0.0766 | 0.615 | 0.62 | 0.874 | -0.185 | -0.414 | 2.49 | 2.05 | 1.01 | 2.47 | 0.742 | 3.62 |
